From PubChem BioAssay
Records with an inconclusive call do not appear. Active and inactive are the calls of the source.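 How the source made its calls, unless noted: active means GFP response, as percent of the DMSO control, above the screen-wide mean plus 3 SD, about 139; inconclusive means no response measured because the compound's own fluorescence interfered; inactive means the rest.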

Legend:
[1] = rapamycin-like changes in RPL19A-GFP expression – cell-based, S. cerevisiae, multiplex flow cytometry, primary screen (AID 1862; in the data active means percent of DMSO control GFP below about 86%;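 further: lower values mimic rapamycin by blocking the RPL19A rise seen in DMSO cells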); settings: S. cerevisiae RPL19A-GFP strain, flow cytometry fluorescence, 3 h; at 10 µM; stronger effect = lower value
[2] = TOR pathway GLN3 branch reporter MEP2-GFP changes – S. cerevisiae, multiplex flow cytometry, primary screen (AID 1867);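 further: median GFP channel fluorescence of barcode-gated MEP2-GFP cells measured by flow cytometry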; settings: S. cerevisiae MEP2-GFP strain, 3 h, at 10 µM, stronger effect = higher value, 100% means same as DMSO wells
[3] = TOR pathway RTG branch CIT2 reporter changes – S. cerevisiae, GFP fusion, multiplex flow cytometry, primary screen (AID 1870;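 active means percent response above a set limit, the screen-wide mean plus 3 SD, cut at about 130% in these data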;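 further: barcoded CIT2-GFP strain pooled with four other GFP strains with rapamycin as positive control; median GFP fluorescence per well over plate mean of DMSO wells so 100% = DMSO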); settings: S. cerevisiae CIT2-GFP expression, 3 h, at 10 µM, stronger effect = higher value
[4] = TOR pathway LAP4-GFP level changes – S. cerevisiae, multiplex flow cytometry, primary screen (AID 1873;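 active means GFP signal, as percent of the solvent control, above the screen mean plus 3 SD, about 149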); settings: S. cerevisiae LAP4-GFP expression, 3 h, at 10 µM, stronger effect = higher value
[5] = yeast AGP1-GFP level changes, GLN3 branch – cell-based, multiplex flow cytometry, S. cerevisiae, primary screen (AID 1887;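 active means GFP signal above the screen-wide mean plus 3 SD, that is over about 124.5% of the solvent control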;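 further: AGP1-GFP fusion strain of S. cerevisiae within a five-strain barcoded multiplex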); settings: 3 h, at 10 µM, stronger effect = higher value
[6] = reduced mouse 2C T cell binding to pMHC/ICAM-1 vesicles – MLPCN validation set, flow cytometry, LFA-1/ICAM-1 modulator project, pilot screen (AID 2523;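 active means response below a set limit, under 55% cells CD8-positive and vesicle-bound, and CD8 cells' 90th-percentile brightness under 279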;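 on vesicle binding response: mean PE anti-B7-1 fluorescence of CD8+ cells relative to row control; 100% = QL9-loaded vesicles with DMSO vehicle in the same plate row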); settings: 2C mouse CD8+ T cells, at 7 µM, stronger effect = lower value; double positive events: measured here: CD8+/vesicle+ event percentage
[7] = target: Integrin beta-1 (Homo sapiens) + Integrin alpha-4 (Homo sapiens) (UniProt P13612+P05556); assay: alpha4beta1 integrin LIBS antibody binding reduction – U937 cells, HUTS-21 mAb, flow cytometry, validation set, VLA-4 allosteric modulator project, pilot screen (AID 2674;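 active means inhibition above 50%, about 3 SD of the validation set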;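 further: antibody binding induced by the VLA-4 ligand LDV present at three times its Kd; 0% = LDV ligand with antibody and no compound and 100% = antibody without LDV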); settings: HUTS-21 LIBS mAb binding, at 6.7 µM, stronger effect = higher value, binding induced by LDV ligand
[8] = calorie-restriction mimetic ROS inhibitors, yeast – validation compound set, pilot screen (AID 2706;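 active means superoxide response below 65% of plate, a cut near 3 SD across the whole screen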;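 further: yeast exposed to compound for one week at 30 degrees C before staining; 100% = mean of all compound wells on the same plate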); settings: S. cerevisiae aging, superoxide DHE fluorescence; at 10 µM; stronger effect = lower value
[9] = target: Beta-adrenergic receptor kinase 1 (Homo sapiens) (UniProt P25098); assay: GRK2 binders displacing RNA aptamer, biochemical, validation, human GRK2, bead flow cytometry (AID 488806;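 active means aptamer binding inhibition above 30%, about 3 SD of noise from non-fluorescent compounds; inactive means inhibition at or below 30%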); settings: bead-bound GRK2, FAM-aptamer displacement, at 10 µM, stronger effect = higher value
[10] = target: Beta-2 adrenergic receptor (Homo sapiens) (UniProt P07550); assay: agonist-induced loss of surface beta2AR – cell-based, FAP fluorogen, flow cytometry, validation set, pilot screen (AID 504459;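 active means percent response above 42, roughly 3 SD of non-fluorescent test compounds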;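 further: agonist-driven loss of surface beta2AR via internalization measured by FAP dye flow cytometry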); settings: Am2.2-beta2AR cells, at 10 µM, stronger effect = higher value
[11] = target: AP-2 complex subunit beta (Homo sapiens) (UniProt P63010); assay: beta-arrestin/AP2 interaction blockers – biochemical, validation set, GST-AP2 beads, flow cytometry, pilot screen (AID 504541;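 active means inhibition above 54%, about 3 SD of non-fluorescent compounds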;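 further: AP2 carries R879A mutation and is captured from E. coli lysate; bead-bound FITC arrestin peptide fluorescence measuring arrestin peptide binding to AP2; 0% = DMSO wells and 100% = excess unlabeled arrestin peptide control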); settings: FITC arrestin peptide, at 10 µM, stronger effect = higher value, AP2 beta2 appendage fragment, R879A mutant
[12] = cytosolic pH regulators acting via V-ATPase – S. cerevisiae, pHLuorin, HTS validation (AID 504600; in the data active means response above about 15%;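 further: plate controls were DMSO for no effect and reference compound for full effect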); settings: V-ATPase proton transport, at 10 µM, stronger effect = higher value
[13] = system: anti-desmoglein-3 scFv antibody binding to human DSG3; assay: blockers of pathogenic pemphigus antibody–desmoglein-3 binding – biochemical, validation compound set, bead-based, flow cytometry, pilot screen (AID 588368;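 active means binding below the plate cutoff, the plate median minus 3 SD, with a reading above zero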;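 further: signal is the median channel fluorescence of bead-bound GFP antibody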); settings: Protein G beads, DSG3-Fc, scFv-GFP binding, at 10 µM, stronger effect = lower value
[14] = Nile Red efflux blockade in pump-expressing yeast – validation compound set, multiplex, phenotypic, pilot screen (AID 588506;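 active means efflux inhibition above 0.42, the validation set average plus 4 SD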;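 further: Nile Red retained in cells so higher fluorescence means more efflux inhibition; 0 = negative control wells and 1 = enniatin B 25 µM full block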); settings: S. cerevisiae pump-expressing triplex, Nile Red efflux flow cytometry; at 10 µM; stronger effect = higher value; the pumps come from Candida albicans
[15] = target: ATP-binding cassette sub-family B member 6 (Homo sapiens) (UniProt Q9NP58); assay: blockers of ABCB6-driven porphyrin uptake – K562-ABCB6 cells, flow cytometry, validation set, pilot screen (AID 588550;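 active means inhibition above the screen-wide mean plus 3 SD, about 51%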;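 further: 0% = DMSO wells and 100% = benzethonium chloride 70 µM positive control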); settings: K562-ABCB6 porphyrin accumulation, 1 h, at 10 µM, stronger effect = higher value
[16] = AML differentiation inducers, ER-HoxA9 marrow cells – cell-based, GFP/MAC1 double positive, flow cytometry, validation set, primary screen (AID 588685;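 active means differentiation response of at least 50%, scaled between solvent and reference control, from cells with both markers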;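 further: compound exposure lasts four days before antibody staining and flow analysis; 0% = DMSO wells and 100% = 5 µM fulvestrant positive control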); settings: stronger effect = higher value, normalized: vehicle 0, fulvestrant 100
[17] = hit retest on RPL19A-GFP reporter strain – cell-based, S. cerevisiae, flow cytometry, cherry picks, mother/daughter gates, confirmation (AID 2270;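 active means GFP response below 50% of the DMSO control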); settings: 3 h, at 10 µM, stronger effect = lower value, 100 = same GFP as DMSO wells
[18] = yeast TOR pathway reporter LAP4-GFP change – cell-based, cherry picks, flow cytometry, mother/daughter gates, confirmation (AID 2271;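 active means GFP response above 150% of the DMSO control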;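 further: ratio of sample to DMSO plate mean so 100% equals DMSO level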); settings: S. cerevisiae LAP4-GFP strain, 3 h, at 10 µM, stronger effect = higher value, 100 means same as DMSO control
[19] = TOR pathway reporter MEP2-GFP, retest of hits – S. cerevisiae, flow cytometry GFP, cherry picks, confirmation (AID 2272;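 active means GFP response above 150% of the DMSO control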;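 further: ratio of well signal to plate DMSO mean so 100% equals DMSO level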); settings: S. cerevisiae MEP2-GFP strain, 3 h, at 10 µM, stronger effect = higher value
[20] = TOR pathway CIT2 reporter hit retest – S. cerevisiae, GFP fusion, cherry picks, mother/daughter gates, confirmation (AID 2274;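 active means GFP response above 150% of the DMSO level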); settings: S. cerevisiae CIT2-GFP strain, flow cytometry, 3 h, at 10 µM, stronger effect = higher value
[21] = measured here: daughter cell gate
[22] = measured here: mother cell gate

Chain of Beta-2 adrenergic receptor (Homo sapiens) (P07550 whole entry, looked up): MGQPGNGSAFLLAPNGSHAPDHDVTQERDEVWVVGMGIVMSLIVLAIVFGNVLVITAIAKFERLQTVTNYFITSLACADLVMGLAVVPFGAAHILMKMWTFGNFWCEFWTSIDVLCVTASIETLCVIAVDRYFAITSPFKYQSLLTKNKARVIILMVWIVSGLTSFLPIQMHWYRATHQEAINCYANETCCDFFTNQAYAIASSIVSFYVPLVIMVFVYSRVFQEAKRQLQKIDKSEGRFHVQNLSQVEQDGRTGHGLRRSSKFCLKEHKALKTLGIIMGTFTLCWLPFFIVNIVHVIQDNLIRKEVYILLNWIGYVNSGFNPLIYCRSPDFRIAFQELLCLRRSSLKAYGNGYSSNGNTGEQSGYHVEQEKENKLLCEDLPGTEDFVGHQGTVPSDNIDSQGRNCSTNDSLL
Chain of Integrin beta-1 (Homo sapiens) + Integrin alpha-4 (Homo sapiens) (P05556 whole entry, looked up): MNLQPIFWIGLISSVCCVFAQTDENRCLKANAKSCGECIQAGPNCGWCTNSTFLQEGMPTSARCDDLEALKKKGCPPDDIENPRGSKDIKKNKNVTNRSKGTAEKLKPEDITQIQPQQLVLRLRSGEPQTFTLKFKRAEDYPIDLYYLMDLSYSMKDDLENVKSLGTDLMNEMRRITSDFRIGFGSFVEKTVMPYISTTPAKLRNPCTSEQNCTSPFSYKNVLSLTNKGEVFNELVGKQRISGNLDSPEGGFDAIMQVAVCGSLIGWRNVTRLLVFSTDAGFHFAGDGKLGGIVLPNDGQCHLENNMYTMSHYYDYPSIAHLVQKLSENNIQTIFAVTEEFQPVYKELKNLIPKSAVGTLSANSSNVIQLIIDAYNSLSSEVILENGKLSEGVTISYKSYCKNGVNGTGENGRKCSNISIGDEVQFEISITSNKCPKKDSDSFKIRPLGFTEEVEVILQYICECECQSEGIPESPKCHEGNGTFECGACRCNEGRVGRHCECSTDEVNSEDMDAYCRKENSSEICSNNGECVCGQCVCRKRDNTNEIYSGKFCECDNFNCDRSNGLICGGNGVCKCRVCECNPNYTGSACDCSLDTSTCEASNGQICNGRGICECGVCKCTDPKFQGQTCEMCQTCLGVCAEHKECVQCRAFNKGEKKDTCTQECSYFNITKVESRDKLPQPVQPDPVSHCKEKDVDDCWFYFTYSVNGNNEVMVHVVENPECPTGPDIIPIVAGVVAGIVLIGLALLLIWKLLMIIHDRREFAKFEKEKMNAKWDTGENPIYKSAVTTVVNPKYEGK
Chain of Integrin beta-1 (Homo sapiens) + Integrin alpha-4 (Homo sapiens) (P13612 whole entry, looked up): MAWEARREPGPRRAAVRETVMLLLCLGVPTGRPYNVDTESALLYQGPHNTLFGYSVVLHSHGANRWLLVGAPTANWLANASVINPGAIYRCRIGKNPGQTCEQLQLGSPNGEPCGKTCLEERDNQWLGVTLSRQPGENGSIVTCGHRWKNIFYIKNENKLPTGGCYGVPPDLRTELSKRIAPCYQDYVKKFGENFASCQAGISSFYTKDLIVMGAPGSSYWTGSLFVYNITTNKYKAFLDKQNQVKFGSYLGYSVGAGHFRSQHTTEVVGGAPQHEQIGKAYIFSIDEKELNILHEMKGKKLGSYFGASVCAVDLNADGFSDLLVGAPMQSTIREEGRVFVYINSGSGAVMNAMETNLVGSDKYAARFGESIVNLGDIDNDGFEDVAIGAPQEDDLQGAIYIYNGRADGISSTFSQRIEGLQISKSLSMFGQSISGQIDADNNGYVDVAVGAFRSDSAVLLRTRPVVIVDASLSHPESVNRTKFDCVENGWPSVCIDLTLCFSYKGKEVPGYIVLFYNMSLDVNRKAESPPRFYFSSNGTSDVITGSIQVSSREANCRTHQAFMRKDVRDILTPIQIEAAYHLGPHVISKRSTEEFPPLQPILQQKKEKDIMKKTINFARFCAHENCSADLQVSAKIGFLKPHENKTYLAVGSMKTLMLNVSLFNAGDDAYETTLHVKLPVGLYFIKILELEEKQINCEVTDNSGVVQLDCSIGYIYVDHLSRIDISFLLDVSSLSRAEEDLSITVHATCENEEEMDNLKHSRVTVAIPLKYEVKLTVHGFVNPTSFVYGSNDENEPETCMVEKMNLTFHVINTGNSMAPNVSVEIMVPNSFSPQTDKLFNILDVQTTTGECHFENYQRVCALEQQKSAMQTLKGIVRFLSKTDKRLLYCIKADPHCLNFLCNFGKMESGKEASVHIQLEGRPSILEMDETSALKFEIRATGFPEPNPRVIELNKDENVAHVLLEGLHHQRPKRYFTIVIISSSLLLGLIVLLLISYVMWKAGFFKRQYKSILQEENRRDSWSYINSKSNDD
Chain of ATP-binding cassette sub-family B member 6 (Homo sapiens) (Q9NP58 whole entry, looked up): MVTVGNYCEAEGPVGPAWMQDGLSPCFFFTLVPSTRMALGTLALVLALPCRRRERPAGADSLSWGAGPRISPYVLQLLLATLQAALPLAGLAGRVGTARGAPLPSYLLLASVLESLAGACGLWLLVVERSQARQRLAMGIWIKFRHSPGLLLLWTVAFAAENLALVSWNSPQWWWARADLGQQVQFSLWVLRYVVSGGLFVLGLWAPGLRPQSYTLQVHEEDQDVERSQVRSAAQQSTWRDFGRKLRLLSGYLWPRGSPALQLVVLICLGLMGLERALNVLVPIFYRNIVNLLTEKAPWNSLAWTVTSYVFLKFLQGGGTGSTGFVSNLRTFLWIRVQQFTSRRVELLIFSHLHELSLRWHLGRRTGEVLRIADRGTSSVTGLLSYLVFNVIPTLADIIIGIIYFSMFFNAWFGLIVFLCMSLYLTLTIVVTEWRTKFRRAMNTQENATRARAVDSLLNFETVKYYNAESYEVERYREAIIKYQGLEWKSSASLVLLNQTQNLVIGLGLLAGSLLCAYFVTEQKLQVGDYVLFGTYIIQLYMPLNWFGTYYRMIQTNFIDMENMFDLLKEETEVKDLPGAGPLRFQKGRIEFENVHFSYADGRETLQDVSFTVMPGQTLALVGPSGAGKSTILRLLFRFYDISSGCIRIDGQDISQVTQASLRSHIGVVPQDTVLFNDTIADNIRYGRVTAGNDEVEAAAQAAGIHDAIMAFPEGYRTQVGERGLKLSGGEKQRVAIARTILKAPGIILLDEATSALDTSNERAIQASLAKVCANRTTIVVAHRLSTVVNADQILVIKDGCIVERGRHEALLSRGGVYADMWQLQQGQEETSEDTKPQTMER
Chain of Beta-adrenergic receptor kinase 1 (Homo sapiens) (P25098 whole entry, looked up): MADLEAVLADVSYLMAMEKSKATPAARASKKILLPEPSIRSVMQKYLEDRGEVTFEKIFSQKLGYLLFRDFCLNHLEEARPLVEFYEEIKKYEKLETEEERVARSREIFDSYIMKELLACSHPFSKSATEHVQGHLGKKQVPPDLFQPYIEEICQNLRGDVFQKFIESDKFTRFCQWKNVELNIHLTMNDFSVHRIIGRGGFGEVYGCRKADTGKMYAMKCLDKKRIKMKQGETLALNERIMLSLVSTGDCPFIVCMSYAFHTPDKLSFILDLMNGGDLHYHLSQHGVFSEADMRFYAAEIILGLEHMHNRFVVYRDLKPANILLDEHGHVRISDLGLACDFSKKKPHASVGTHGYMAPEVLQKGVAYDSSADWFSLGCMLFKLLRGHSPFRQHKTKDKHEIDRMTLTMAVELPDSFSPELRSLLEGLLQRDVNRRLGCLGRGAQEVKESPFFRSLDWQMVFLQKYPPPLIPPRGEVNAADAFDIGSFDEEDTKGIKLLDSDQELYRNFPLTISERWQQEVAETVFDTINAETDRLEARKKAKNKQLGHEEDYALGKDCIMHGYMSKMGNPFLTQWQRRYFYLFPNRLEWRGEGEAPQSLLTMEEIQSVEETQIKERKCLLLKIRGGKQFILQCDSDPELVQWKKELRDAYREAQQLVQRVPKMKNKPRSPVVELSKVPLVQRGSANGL
Chain of AP-2 complex subunit beta (Homo sapiens) (P63010 whole entry, looked up, the tested form may be a part, one chain of several): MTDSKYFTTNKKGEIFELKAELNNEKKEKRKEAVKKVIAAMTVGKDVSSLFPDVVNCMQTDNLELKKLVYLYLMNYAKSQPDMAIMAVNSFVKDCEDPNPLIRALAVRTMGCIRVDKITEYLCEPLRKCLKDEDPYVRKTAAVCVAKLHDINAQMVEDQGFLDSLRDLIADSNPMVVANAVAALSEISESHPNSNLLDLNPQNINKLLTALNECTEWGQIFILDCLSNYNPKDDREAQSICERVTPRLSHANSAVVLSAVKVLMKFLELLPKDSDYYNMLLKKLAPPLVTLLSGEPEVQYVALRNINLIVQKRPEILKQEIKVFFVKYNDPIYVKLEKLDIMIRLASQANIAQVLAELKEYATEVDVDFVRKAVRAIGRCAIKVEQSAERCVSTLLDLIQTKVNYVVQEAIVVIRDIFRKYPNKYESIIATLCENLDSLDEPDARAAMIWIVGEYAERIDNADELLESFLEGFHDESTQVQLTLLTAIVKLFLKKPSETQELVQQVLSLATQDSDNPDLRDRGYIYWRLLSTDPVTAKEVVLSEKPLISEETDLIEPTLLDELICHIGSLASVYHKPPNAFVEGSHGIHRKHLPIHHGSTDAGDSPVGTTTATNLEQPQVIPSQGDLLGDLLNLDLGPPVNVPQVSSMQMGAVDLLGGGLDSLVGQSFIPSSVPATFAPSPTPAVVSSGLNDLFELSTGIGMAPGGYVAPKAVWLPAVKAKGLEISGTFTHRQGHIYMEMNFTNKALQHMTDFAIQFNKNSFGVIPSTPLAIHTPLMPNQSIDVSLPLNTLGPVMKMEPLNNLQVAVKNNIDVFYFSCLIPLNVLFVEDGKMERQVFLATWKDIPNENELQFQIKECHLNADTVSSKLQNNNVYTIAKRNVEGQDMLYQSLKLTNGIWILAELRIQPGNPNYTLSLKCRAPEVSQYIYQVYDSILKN

NCCc1ccc(O)c(O)c1
inactive: percent of DMSO control GFP [1] 98.2% | GFP response vs DMSO [2] 107% | percent response of DMSO control [3] 93.1% | GFP response vs DMSO [4] 92% | GFP response, % of DMSO [5] 95.6% | vesicle binding response [6] 831% | inhibition [7] -10.8% | superoxide response (% of plate) [8] 90.7% | aptamer binding inhibition [9] 3% | response [10] 11.2% | inhibition [11] 11.9% | response [12] -0.98% | binding (% of control) [13] 94.3% | efflux inhibition (fraction of control) [14] 0.08 | inhibition [15] 6% | differentiation response [16] 5.13%
65.4%: double positive events [6]

O=c1nc2n(c3c1oc1ccccc13)Cc1ccccc1-2
56.6%: double positive events [6]
inactive: percent of DMSO control GFP [1] 100% | GFP response vs DMSO [2] 105% | percent response of DMSO control [3] 104% | GFP response vs DMSO [4] 105% | GFP response, % of DMSO [5] 108% | vesicle binding response [6] 142% | inhibition [7] -3.77% | superoxide response (% of plate) [8] 93.6% | aptamer binding inhibition [9] -1% | response [10] -25.7% | inhibition [11] -6.48% | response [12] -0.9% | binding (% of control) [13] 99.6% | efflux inhibition (fraction of control) [14] -0.3 | inhibition [15] -3% | differentiation response [16] -6.03%

COc1cccc(=O)c2c(C)n(CC(=O)c3ccccc3)c(C)c12
inactive: percent of DMSO control GFP [1] 100% | GFP response vs DMSO [2] 102% | percent response of DMSO control [3] 95.1% | GFP response vs DMSO [4] 113% | GFP response, % of DMSO [5] 113% | vesicle binding response [6] 203% | inhibition [7] -72.7% | superoxide response (% of plate) [8] 96.3% | aptamer binding inhibition [9] -1% | response [10] -13.2% | inhibition [11] -9.87% | response [12] 2.5% | binding (% of control) [13] 98.8% | efflux inhibition (fraction of control) [14] 0.33 | inhibition [15] -32% | differentiation response [16] -2.03%
58.2%: double positive events [6]

O=C(Cc1ccccc1)NNC(=O)Cc1ccccc1
63.3%: double positive events [6]
inactive: percent of DMSO control GFP [1] 101% | GFP response vs DMSO [2] 108% | percent response of DMSO control [3] 102% | GFP response vs DMSO [4] 94% | GFP response, % of DMSO [5] 98.9% | vesicle binding response [6] 224% | inhibition [7] -5.64% | superoxide response (% of plate) [8] 113% | aptamer binding inhibition [9] -1% | response [10] -7.57% | inhibition [11] 53.7% | response [12] -12.3% | binding (% of control) [13] 91.9% | efflux inhibition (fraction of control) [14] 0.27 | inhibition [15] 2% | differentiation response [16] 24.7%

CCOCC(=O)Nc1ccccc1C(=O)N1CCOCC1
inactive: percent of DMSO control GFP [1] 97% | GFP response vs DMSO [2] 130% | percent response of DMSO control [3] 114% | GFP response vs DMSO [4] 88.6% | GFP response, % of DMSO [5] 87.7% | vesicle binding response [6] 182% | inhibition [7] -2.27% | superoxide response (% of plate) [8] 96.8% | aptamer binding inhibition [9] 6% | response [10] 2.34% | inhibition [11] 14.3% | response [12] -3.44% | binding (% of control) [13] 100% | efflux inhibition (fraction of control) [14] 0.23 | differentiation response [16] 0%
67.2%: double positive events [6]

Cc1cccc(NC(=O)c2cc3ccccc3o2)c1
inactive: percent of DMSO control GFP [1] 94.6% | GFP response vs DMSO [2] 115% | percent response of DMSO control [3] 112% | GFP response vs DMSO [4] 90.8% | GFP response, % of DMSO [5] 86.3% | vesicle binding response [6] 162% | inhibition [7] 5.49% | superoxide response (% of plate) [8] 90.5% | aptamer binding inhibition [9] 2% | response [10] -1.7% | inhibition [11] 1.31% | response [12] -0.5% | binding (% of control) [13] 102% | efflux inhibition (fraction of control) [14] -0.24 | inhibition [15] 17% | differentiation response [16] 3.28%
69.2%: double positive events [6]

CSCC[C@H](NC(=O)NC1CCCC1)C(=O)O
70.2%: double positive events [6]
inactive: percent of DMSO control GFP [1] 89.8% | GFP response vs DMSO [2] 113% | percent response of DMSO control [3] 99.2% | GFP response vs DMSO [4] 75.4% | GFP response, % of DMSO [5] 89.6% | vesicle binding response [6] 233% | inhibition [7] 8.4% | superoxide response (% of plate) [8] 113% | aptamer binding inhibition [9] 3% | response [10] -7.36% | inhibition [11] -9.17% | response [12] 1.23% | binding (% of control) [13] 101% | efflux inhibition (fraction of control) [14] 0.34 | inhibition [15] 13% | differentiation response [16] 0.82%

CC12CCC(C(=O)NCc3ccc4c(c3)OCO4)(CC1=O)C2(C)C (stereo not given)
60.9%: double positive events [6]
inactive: percent of DMSO control GFP [1] 100% | GFP response vs DMSO [2] 98.6% | percent response of DMSO control [3] 103% | GFP response vs DMSO [4] 102% | GFP response, % of DMSO [5] 107% | vesicle binding response [6] 252% | inhibition [7] 0.59% | superoxide response (% of plate) [8] 113% | aptamer binding inhibition [9] 0% | response [10] -30.8% | inhibition [11] 4.11% | response [12] -1.56% | binding (% of control) [13] 105% | efflux inhibition (fraction of control) [14] 0.08 | inhibition [15] 6% | differentiation response [16] -1.05%

CCN(CC)c1ccc2cc(-c3nc(-c4ccc(OC)cc4)cs3)c(=O)oc2c1
103%: GFP response vs DMSO [17, 21]
inactive: GFP response vs DMSO [17] 105% | GFP response relative to DMSO [18] 138%
152%: GFP response, % of DMSO [20, 21]
149%: GFP response, % of DMSO [20, 22]
132%: GFP response relative to DMSO ([18]; measured here: daughter cell gate response)
active: GFP response vs DMSO [19] 180% | GFP response, % of DMSO [20] 160%
135%: GFP response relative to DMSO ([18]; measured here: mother cell gate response)
106%: GFP response vs DMSO [17, 22]
